Assay [1] in a line: A CellTox Green Cytotoxicity Assay to monitor cytotoxicity in HepG2 cells - 0 hour (AID 1224882). Also: nearly all actives have a fitted effect of over 35% in size. In outline: (§1)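 HepG2, 600 cells/well premixed w/ CellTox Green; 5 h settle, 37 C/5% CO2; pintool cpd add (DMSO); 37 C, 40 h; fluorescence read at 0, 8, 16, 24, 32, 40 h.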
The nature of assay [2]: A CellTox Green Cytotoxicity Assay to monitor cytotoxicity in HepG2 cells - 32 hour (AID 1224883). Also: nearly all actives have a fitted effect of over 50% in size. Also: potency is read from the fitted curve at half-maximal effect. In outline: as §1
Assay [3] is described as follows: A CellTox Green Cytotoxicity Assay to monitor cytotoxicity in HEK293 cells - 8 hour (AID 1224884). Also: nearly all actives have a fitted effect of over 35% in size. Summed up: (§2)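 Read-out: fluorescence of a cell-impermeant cyanine dye staining DNA of dead cells, proportional to cytotoxicity. HEK293, 600 cells/well with reagent, compound (23 nL DMSO) added after 5 h; reads at 0, 8, 16, 24, 32, 40 h.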
Assay [4] is described as follows: qHTS RealTime-Glo MT Cell Viability Assay in HepG2 cells - 16 hour (AID 1224885). Also: nearly all actives have a fitted effect of over 50% in size. Also: potency is read from the fitted curve at half-maximal effect. In outline: (§3)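 Real-time, nonlytic viability: 600 HepG2 cells/well mixed with NanoLuc enzyme plus prosubstrate; 5 h settle, compound (DMSO) added by pintool; luminescence monitored over 40 h at 37 C.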
Assay [5] in a line: qHTS RealTime-Glo MT Cell Viability Assay in HEK293 cells - 24 hour (AID 1224886). Also: nearly all actives have a fitted effect of over 50% in size. Also: potency is read from the fitted curve at half-maximal effect. Summed up: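 Cells + reagent dispensed (600 cells/well, HEK293) → 5 h at 37 C/5% CO2 → 23 nL compound in DMSO pinned → 40 h at 37 C → luminescence read at 0, 8, 16, 24, 32, 40 h.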
Assay [6] is described as follows: qHTS RealTime-Glo MT Cell Viability Assay in HEK293 cells - 8 hour (AID 1224887). Also: nearly all actives have a fitted effect of over 50% in size. Also: potency is read from the fitted curve at half-maximal effect. Summed up: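 Luminescence readout at each listed time point; HEK293, 600 cells/well, RealTime-Glo MT reagent added with cells; compounds pinned (23 nL in DMSO) after 5 h at 37 C; continuous culture at 37 C.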
A general note: qHTS replaces the single test concentration by a dilution series.

The nature of assay [7]: A CellTox Green Cytotoxicity Assay to monitor cytotoxicity in HEK293 cells - 16 hour (AID 1224888). Also: nearly all actives have a fitted effect of over 35% in size. Summed up:
as §2

Assay [8] can be described thus: qHTS RealTime-Glo MT Cell Viability Assay in HepG2 cells - 0 hour (AID 1224889). Also: nearly all actives have a fitted effect of over 50% in size. Summed up:
as §3

Assay [9] is described as follows: A CellTox Green Cytotoxicity Assay to monitor cytotoxicity in HEK293 cells - 32 hour (AID 1224881). Also: nearly all actives have a fitted effect of over 40% in size. In outline:
as §2

Assay [10] in a line: A CellTox Green Cytotoxicity Assay to monitor cytotoxicity in HepG2 cells - 8 hour (AID 1224890). Also: nearly all actives have a fitted effect of over 45% in size. In outline:
as §1

18 molecules from PubChem BioAssay (Tox21) can be followed below.

Values joined by “and” are separate entries in the source; they are usually repeats but may differ in a detail not shown here. Identical values can stand only once. Inconclusive results are not listed. Active and inactive are the calls of the source. Calls follow the shape of the dose curve; as a rule, active = well fitted curve in the direction sought with a large enough effect in the repeat runs; inconclusive = weak or mixed curves; inactive = no such curve, though single readings can be large; an effect the other way counts as inactive or inconclusive.

Consider `O=[N+]([O-])/C=C/c1ccccc1`, for which the Potency entry in assay [1], in assay [3] and in assay [7] was “inactive” each time. For the same molecule, the Potency in assay [2] was 17.7 µM (active); in assay [4], 49.8 µM (active) and 21.9 µM (active); in assay [5], 6.27 µM (active) and 13.8 µM (active); in assay [6] it was 14 µM (active) and 15.5 µM (active). Also, in assay [8], the result was inactive.

Regarding `CC(C)c1ccc(NC(=O)N(C)C)cc1`, the Potency entry in [9], in assay [2], in [3], in assay [4], in [5] and in assay [6] was “inactive” in each case. Besides, the Potency entry in assay [7] and in [10] was “inactive” in each case.

Regarding `CC(Oc1cccc(Cl)c1)C(=O)O` (centres undefined), the Potency entry in assay [1], in assay [2], in assay [3], in assay [4], in assay [5] and in assay [6] was “inactive” throughout. Moreover, the Potency entry in assay [7] and in assay [10] was “inactive” each time. Further, the molecule was classed as inactive in assay [8].

As for `c1ccc2sc(SNC3CCCCC3)nc2c1`, the Potency result in assay [9], in assay [2], in assay [3], in assay [5], in assay [6] and in [7] was “inactive” throughout. Moreover, in assay [10], the Potency result is “inactive”. Also, in assay [8], the molecule was classed as inactive.

Consider `O=C(N/N=C/c1ccc([N+](=O)[O-])o1)c1cc([N+](=O)[O-])cc([N+](=O)[O-])c1O`, for which the Potency entry in assay [1], in assay [2], in assay [3], in [4], in assay [5] and in assay [6] was “inactive” each time. In addition, the Potency result in assay [7] and in assay [10] was “inactive” each time. Also, in [8], the outcome was inactive.

Turning to `Cc1ccc(N)c(C)c1`, the Potency result in [9], in assay [3], in assay [5], in assay [6], in assay [7] and in [10] was “inactive” in each case. For the same molecule, the molecule was called inactive in assay [8].

Consider `O=C(O)CCCOc1ccc(Cl)cc1Cl`, for which the Potency result in [9], in assay [3], in assay [4], in [5], in [6] and in [7] was “inactive” each time. The Potency entry in assay [10] was “inactive”. In [8], the call was inactive.

Consider `C[C@H]1[C@@H]2Cc3ccc(O)cc3[C@@]1(C)CCN2C`, for which the Potency result in [9], in assay [3], in assay [6], in assay [7] and in assay [10] was “inactive” each time. Also, the call in assay [8] was inactive.

As for `CCCCC(CC)CO[N+](=O)[O-]` (centres undefined), the Potency result in assay [9], in [2], in [3], in [5], in assay [6] and in assay [7] was “inactive” throughout. Also, the Potency result in assay [10] was “inactive”. Further, the call in [8] was inactive.

In the case of `CCOc1cccc(C2(N3CCN(c4ccccc4)CC3)CCC(C)CC2)c1` (centres undefined), the Potency result in [1], in assay [2], in assay [3], in assay [4], in [5] and in assay [6] was “inactive” in each case. The Potency result in assay [7] and in [10] was “inactive” throughout. The outcome in assay [8] was inactive.

Regarding `C[C@@H]1C[C@@H]([C@H](O)CC2CC(=O)NC(=O)C2)C(=O)[C@@H](C)C1`, the Potency entry in assay [9], in assay [2], in assay [3], in assay [4], in assay [6] and in assay [7] was “inactive” in each case. Besides, in assay [10], the Potency result is “inactive”. Besides, the Potency in [5] was 434 nM (active) and 245 nM (active) and 169 nM (active).

Turning to `COCc1cnc(C2=NC(C)(C(C)C)C(=O)N2)c(C(=O)O)c1` (centres undefined), the Potency result in assay [9], in assay [2], in assay [3], in [4], in assay [5] and in assay [6] was “inactive” in each case. Also, the Potency result in [7] and in assay [10] was “inactive” each time. Also, the molecule was called inactive in assay [8].

With `CC(C)C1(C)N=C(c2ncccc2C(=O)O)NC1=O` (centres undefined), the Potency entry in assay [9], in assay [2], in assay [3], in [5], in assay [6] and in [7] was “inactive” in each case. The Potency result in assay [10] was “inactive”. For the same molecule, in [8], the outcome was inactive.

For the molecule `Cc1ccccc1`, the Potency entry in [9], in assay [3], in [4], in assay [5], in assay [6] and in assay [7] was “inactive” in each case. The Potency entry in [10] is “inactive”. The molecule was called inactive in assay [8].

Regarding `FC(F)OC(F)(F)C(F)Cl` (centres undefined), the Potency entry in assay [1], in assay [2], in assay [3], in [4], in assay [5] and in [6] was “inactive” in each case. The Potency result in assay [7] and in assay [10] was “inactive” throughout. Also, the call in assay [8] was inactive.

As to `NC(=O)CF`, the Potency entry in assay [9], in assay [2], in assay [3], in assay [5], in [6] and in assay [7] was “inactive” in each case. For the same molecule, the Potency entry in assay [10] is “inactive”.

Consider `O=S(=O)(c1ccccc1)c1ccccc1`, for which the Potency entry in [9], in assay [3], in assay [5], in [6], in assay [7] and in assay [10] was “inactive” each time. Moreover, the molecule was called inactive in assay [8].

Take `N#CC(C#N)=C(C#N)C#N`: the Potency result in [9], in [2], in assay [3], in assay [5], in [6] and in assay [7] was “inactive” each time. Moreover, the Potency result in assay [10] was “inactive”. Besides, the molecule was classed as inactive in assay [8].
